aSyn UTR act = Activators via SNCA 5'UTR binding, MLPCN. 7.1% of 300,000 active. activity score, % (tested at 7.5 µM), hits read low. alpha-synuclein 5'UTR reporter, activators screen; in the data active = activity score below about -60%
Numbers without * were called inactive. A selection follows.

What do the screens show for `O=c1cc(-c2ccccc2)[nH]c2ccccc12`?
aSyn UTR act: 68

Results for CN(C(=O)/C=C/c1ccccc1)C1CCCCC1 ?
aSyn UTR act: -98*

How did Cc1oc(-c2ccccc2)nc1C(=O)Nc1nccs1 do in these assays?
aSyn UTR act: -117*

How did Nc1ccc2nc(CCc3ccccc3)[nH]c2c1 do in these assays?
aSyn UTR act: -68*

Results for C=CC(C)(C)c1c(O)c(CC=C(C)C)c(O)c2c(=O)c3ccc(O)c(O)c3oc12 ?
aSyn UTR act: 73

How did c1ccc(NC2=Nc3ccccc3CS2)cc1 do in these assays?
aSyn UTR act: -201*

How did Cc1cc(C(=O)CN2C(=O)NC(CC(C)C)C2=O)c(C)n1-c1ccccc1F (stereo not given) do in these assays?
aSyn UTR act: -148*

What do the screens show for `Cc1ccn2cc(C(=O)Nc3ccccc3N3CCOCC3)nc2c1`?
aSyn UTR act: -90*

Results for CCOc1ccc(/C=N/Nc2ccccc2)cc1 ?
aSyn UTR act: -75*

Results for O=C(NC(C(=O)c1ccccc1)N1CCCCC1)c1ccccc1 (stereo not given) ?
aSyn UTR act: -87*

How did O=C(N/N=C/c1ccc(O)cc1)Nc1cccc2nsnc12 do in these assays?
aSyn UTR act: -73*

Results for CC1CCN(C(=O)c2cc(-c3ccco3)on2)CC1 ?
aSyn UTR act: -140*

Results for CCc1ccc(N2Cc3ccccc3C2)cc1 ?
aSyn UTR act: -151*

Results for Cc1ccccc1-c1noc(-c2ccccc2F)n1 ?
aSyn UTR act: -259*

Results for CCCCN(CC)CCNC(=O)c1cc2c(=O)n(CC)c3ccccc3c2s1 ?
aSyn UTR act: -274*

What do the screens show for `COc1ccc2c(c1OC)C(=O)N1C(C(=O)O)Cc3c([nH]c4ccccc34)C21` (stereo not given)?
aSyn UTR act: -66*

Results for CCN(c1ccccc1)S(=O)(=O)c1ccc(C(=O)Nc2ccccn2)cc1 ?
aSyn UTR act: -76*

Results for Brc1ccc(CSc2nnc(-c3ccco3)o2)cc1 ?
aSyn UTR act: -78*

What do the screens show for `Cn1c(-c2ccc(CN3CCCCC3)o2)nc2ccccc21`?
aSyn UTR act: -89*

How did O=C(Nc1ccc(F)c(F)c1)NC1CCCCC1 do in these assays?
aSyn UTR act: -86*

Results for c1ccc(COc2ccc(OCCCCN3CCCCC3)cc2)cc1 ?
aSyn UTR act: -82*

Results for COc1ccc(-n2ncc3c(NCc4ccco4)ncnc32)cc1 ?
aSyn UTR act: -162*

What do the screens show for `O=C(Nc1ccn(Cc2ccccc2F)n1)c1ccc(COc2ccc(Br)cc2)cc1`?
aSyn UTR act: -68*

How did COc1ccc(Nc2cc3n(c(=O)n2)CCc2cc(OC)c(OC)cc2-3)c(C)c1 do in these assays?
aSyn UTR act: 80

How did COc1nc(C)ccc1-c1noc(-c2ccco2)n1 do in these assays?
aSyn UTR act: -124*

How did NS(=O)(=O)c1ccc(NC(=O)Nc2ccc3c(c2)OCO3)cc1 do in these assays?
aSyn UTR act: -118*

Results for COc1ccc(C(=O)Nc2cc(OC)c(Cl)cc2OC)cc1 ?
aSyn UTR act: -120*

Results for Clc1ccccc1/C=C/c1ccnc2ccccc12 ?
aSyn UTR act: -109*

Results for Cc1ccc2nc(Nc3nc(CSc4nc5ccccc5s4)cc(=O)[nH]3)nc(C)c2c1 ?
aSyn UTR act: 61

What do the screens show for `O=C(NNc1nc(-c2ccc(F)cc2)cs1)c1ccccc1`?
aSyn UTR act: 90

How did O=C(Nc1nc(-c2ccccc2)cs1)c1ccccc1F do in these assays?
aSyn UTR act: -135*

What do the screens show for `Nc1ccc2nc(-c3ccccc3)[nH]c2c1`?
aSyn UTR act: -126*

How did CN(C)CCCn1cnc2c(c1=N)C(c1ccccc1)c1ccc3ccccc3c1O2 (stereo not given) do in these assays?
aSyn UTR act: 90

What do the screens show for `CCCS(=O)(=O)c1nc(S(=O)(=O)c2ccc(C)cc2)c(N2CCN(C)CC2)s1`?
aSyn UTR act: -69*

Results for Clc1c(CSc2nc3ccccc3o2)nc2sccn12 ?
aSyn UTR act: -117*

How did CCOc1cc(/C=N/O)ccc1OCc1ccc(C)cc1 do in these assays?
aSyn UTR act: -68*

How did CCOC(=O)C1CCN(C(=O)CCCOc2ccccc2)CC1 do in these assays?
aSyn UTR act: -121*

Results for COc1ccc(C#Cc2ccc3c(c2)c(=O)c2ccccc2n3C)cc1 ?
aSyn UTR act: -125*

How did CCN(CC)S(=O)(=O)c1cccc(C(=O)Oc2cccc(NC(=O)c3cccs3)c2)c1 do in these assays?
aSyn UTR act: -66*

Results for CNC(C)C#Cc1ccc2c(=O)c3cc(C)c(C)cc3oc2c1 (stereo not given) ?
aSyn UTR act: -227*

How did Cc1ccsc1/C=N/Nc1nc(=O)[nH]nc1C do in these assays?
aSyn UTR act: -85*

Results for O=C(O)c1ccccc1N/N=C/c1cc(Br)cc(Br)c1O ?
aSyn UTR act: -111*

Results for COc1ccc(CCC(=O)NCCOc2ccccc2Cl)cc1 ?
aSyn UTR act: -92*

How did CCc1ccc(CNc2ccc3c(c2)ncn3C)cc1 do in these assays?
aSyn UTR act: -156*

Results for CCN(CC)c1ccc(/C=N/NC(=O)c2ccccn2)cc1 ?
aSyn UTR act: -125*

Results for COc1ccc(-c2noc(C3CCCN(C(=O)c4ccccc4)C3)n2)cc1 (stereo not given) ?
aSyn UTR act: -76*

Results for O=C(Nc1cc2nn(-c3ccccc3)nc2cc1Cl)c1ccco1 ?
aSyn UTR act: -129*

What do the screens show for `Cc1ccc(NC(=O)Nc2cc(C)on2)cc1`?
aSyn UTR act: -143*

Results for O=C(c1ccc(F)cc1)N1CCC(c2ccccc2)C1 (stereo not given) ?
aSyn UTR act: -84*

Results for CCOC(=O)Cc1csc(NC(=O)c2sc3nc4c(C)cc(C)cc4cc3c2N)n1 ?
aSyn UTR act: -94*

What do the screens show for `Cn1nnnc1SCc1nnc(-c2ccc(Cl)cc2)o1`?
aSyn UTR act: -75*

How did FCCCOc1ccc(/C=N/OCc2c(Cl)cccc2Cl)cc1 do in these assays?
aSyn UTR act: -94*

What do the screens show for `CCOC(=O)c1cnc(Nc2nc3ccccc3o2)nc1CSc1nnc(C)s1`?
aSyn UTR act: -86*

What do the screens show for `COC(=O)c1ccc(N)c(N=CC2=C(O)CC(C)(C)CC2=O)c1`?
aSyn UTR act: -172*

Results for Cc1ccc(NC(=O)c2cnn(-c3ccccc3)c2C)c(C)c1 ?
aSyn UTR act: -212*

Results for O=C(Nc1ccc2c(c1)OCCO2)c1ccc(Cl)c([N+](=O)[O-])c1 ?
aSyn UTR act: -105*

What do the screens show for `O=C(Nc1nc2nccc(-c3ccccc3)n2n1)c1ccccc1`?
aSyn UTR act: -83*

What do the screens show for `C/C(=N\NC(=O)c1cccc(N/N=C(\C)c2ccco2)c1)c1ccco1`?
aSyn UTR act: -81*

What do the screens show for `O=C(c1ccco1)N1CCN(c2ncnc3c2cnn3-c2ccccc2)CC1`?
aSyn UTR act: -94*

Results for CCCOc1ccc(C(=O)C(CN2CCOCC2)c2ccccc2)cc1 (stereo not given) ?
aSyn UTR act: -120*

What do the screens show for `CCCN1CCC(=O)N([C@H](CSc2ccc(OC)cc2)c2ccccc2)CC1`?
aSyn UTR act: -77*

How did Cc1ccnc(NC(=O)Nc2ccc3c(c2)N(C)C(=O)CS3)c1 do in these assays?
aSyn UTR act: -97*

What do the screens show for `N/C(=N\OC(=O)c1ccncc1)c1cccc([N+](=O)[O-])c1`?
aSyn UTR act: -70*

Results for O=C(O)c1cc(N/N=C/c2ccc3c(c2)OCO3)ccc1Cl ?
aSyn UTR act: -73*

How did Cc1ccc(Nc2nc(-c3ccc(F)cc3)cs2)nc1 do in these assays?
aSyn UTR act: -175*
